Composite z-score and z-score data for five molecules are collected here from PubChem BioAssay.

Calls of active or inactive are those of the source. Unless noted, how the calls were made is not given here.

The subject of assay [1] is Wnt5a (protein binding on small-molecule microarray). The assay is described as follows: Wnt5a binders on small-molecule microarray, primary screen, biophysical, 635/667 nm fluorescence (AID 1142).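 Further: fluorescence read at 667 nm with signal to noise per printed feature.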 The note with it: 635 nm fluorescence, higher = more signal.
Assay [2] in a line: cell viability in Huh7 cells, primary screen, cytotoxicity control for HCV replication inhibitor project, CellTiter-Glo luminescence, basal, 48 h (AID 1143).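 Further: Huh7 hepatoma cells carrying a hepatitis C replication reporter with no stimulus; test concentration not given here.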 Conditions: Huh7 HCV replicon, higher = more signal, called active from +8 up or from −8 down. (In ATP-based viability assays light output follows the ATP content of the culture.)
Assay [3] in a line: P. aeruginosa biofilm formation inhibitors, primary screen, PAO1 strain, BacTiter-Glo luminescence, LB-PBS (AID 1144). The note with it: 12 h, higher = more signal.
Assay [4] is described as follows: CREB reporter modulators without forskolin, primary screen, cell-based, PC12, CRE-LacZ reporter, unstimulated (AID 1145). Conditions: no forskolin, luminescence, 4.5 h, higher = more signal, called active from +8 up or from −8 down.
Assay [5] in a line: CREB reporter modulators under forskolin, primary screen, cell-based, PC12, CRE-LacZ reporter, forskolin-stimulated (AID 1146).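 Further: PC12 cells with 6xCRE LacZ reporter stimulated by forskolin 10 µM; beta-galactosidase reporter signal reflecting CREB driven transcription.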 Conditions: luminescence, 4.5 h, higher = more signal, called active from +8 up or from −8 down.
The target of assay [6] is Streptavidin (Streptomyces avidinii) (UniProt P22629). Put plainly: streptavidin binders on small-molecule microarray, primary screen, artefact control for SMM compound annotation, biophysical, 635/667 nm fluorescence (AID 1147).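 Further: signal reflects streptavidin binding to arrayed compounds as a control protein.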 Conditions: streptavidin binding, higher = more signal.
Assay [7] can be described thus: small-molecule binders of probe aInhba, primary screen, biochemical, small-molecule microarray, 635/667 nm fluorescence (AID 1148).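 Further: score merges 667nm spot fluorescence with signal-to-noise for antibody binding to printed compounds.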 Conditions: higher = more signal.
The target of assay [8] is Torsin-1A (Homo sapiens) (UniProt O14656). Put plainly: torsin A binders from cell lysate, primary screen, small-molecule microarray, wild-type, 635/667 nm (AID 1149). The note with it: COS7 hTOR1A-WT lysate, 635 nm fluorescence, higher = more signal.
The target is the same in assay [9]. The assay is described as follows: small-molecule binders of mutant TOR1A in lysate, primary screen, cell lysate, small-molecule microarray, COS7 lysate, 635/667 nm fluorescence (AID 1150).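 Further: score pools 667 nm emission and signal to noise measuring lysate protein binding.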 Conditions: COS7 hTOR1A mutant lysate, 635 nm fluorescence, higher = more signal.
Assay [10] deals with Sonic hedgehog protein (Shh). Put plainly: small-molecule binders of Shh protein, primary screen, biochemical, small-molecule microarray, 635/667 nm fluorescence (AID 1151).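 Further: Shh protein binding to compounds spotted on small-molecule microarray slides; score combines spot fluorescence intensity with signal-to-noise across triplicate slides.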 Conditions: small-molecule microarray binding, 635 nm fluorescence; higher = more signal.
The nature of assay [11]: E. coli DRC41 culture turbidity changes, primary screen, E. coli filamentation inducer project, strain DRC41, OD650, 48 h (AID 1152).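 Further: E. coli MC1000 strain DRC41 lacking acrAB efflux pump and sulA.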 The note with it: E. coli DRC41 (acrAB sulA), higher = more signal, called active from +8 up or from −8 down.
A short description of assay [12]: small-molecule binders of probe aLefty1, primary screen, biochemical, small-molecule microarray, 635/667 nm fluorescence (AID 1153).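 Further: score merges spot fluorescence with signal-to-noise ratio from the scanned slide images.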 The note with it: higher = more signal.
The nature of assay [13]: PSAC antagonists in infected red cells, primary screen, cell-based, P. falciparum Indochina, OD700, 1 h (AID 1154). Conditions: P. falciparum Indochina infected RBC osmotic lysis, higher = more signal, called active from +8 up or from −8 down.
Assay [14] can be described thus: PSAC antagonists in infected red cells, primary screen, cell-based, P. falciparum Indochina, OD700, 2 h (AID 1155).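 Further: lysis reports solute entry through the parasite surface anion channel PSAC; channel blockers reduce lysis of infected cells.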 The note with it: P. falciparum Indochina infected erythrocytes, osmotic lysis OD700; higher = more signal, called active from +8 up or from −8 down.
Assay [15] is described as follows: osmotic lysis modulators in infected erythrocytes, primary screen, PSAC antagonist project, cell-based, P. falciparum Indochina, OD700, 3 h (AID 1156). The note with it: higher = more signal, called active from +8 up or from −8 down.
Assay [16] can be described thus: PSAC antagonists in infected red cells, primary screen, cell-based, P. falciparum Indochina, OD700, 18 h (AID 1157). Conditions: P. falciparum Indochina infected erythrocytes, osmotic lysis OD700, 18 h; higher = more signal, called active from +8 up or from −8 down.
Assay [17] can be described thus: modulators of S6 phosphorylation in cells, primary screen, cell-based, A549, cytoblot, luminescence, serum-stimulated (AID 1158).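 Further: serum-stimulated A549 lung adenocarcinoma cells; signal is phosphorylated S6 detected by cytoblot immunostaining with HRP secondary.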 Conditions: A549 phospho-S6 cytoblot, 5 h, higher = more signal.
The target in assay [18] is NADPH oxidase 2 (Homo sapiens) (UniProt P04839). Put plainly: NOX2-dependent H2O2 signal modulators, primary screen, NOX inhibitor project, cell-based, HEK293-NOX2, PMA-stimulated, Amplex Red fluorescence (AID 1159). Further: test concentration not given here. Conditions: 45 min, higher = more signal, called active from +8 up or from −8 down.
The target in assay [19] is NADPH oxidase 4 (Homo sapiens) (UniProt Q9NPH5). Put plainly: NOX4-dependent H2O2 signal modulators, primary screen, NOX inhibitor project, cell-based, HEK293-NOX4, tetracycline-induced, Amplex Red fluorescence (AID 1160). The note with it: 45 min, higher = more signal, called active from +8 up or from −8 down.
Assay [20] concerns the target NADPH oxidase 5 (Homo sapiens) (UniProt Q96PH1). The assay is described as follows: NOX5-dependent H2O2 signal modulators, primary screen, NOX inhibitor project, cell-based, HEK293-NOX5, Amplex Red fluorescence (AID 1161). The note with it: HEK293-NOX5, ionomycin, 45 min, higher = more signal.

Streptavidin (Streptomyces avidinii), sequence (P22629 whole entry, looked up): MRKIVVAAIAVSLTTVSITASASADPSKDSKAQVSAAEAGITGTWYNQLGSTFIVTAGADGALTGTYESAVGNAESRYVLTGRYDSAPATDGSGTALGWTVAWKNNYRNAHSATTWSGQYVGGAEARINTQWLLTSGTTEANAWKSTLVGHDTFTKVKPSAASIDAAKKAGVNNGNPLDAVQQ
NADPH oxidase 5 (Homo sapiens), sequence (Q96PH1 whole entry, looked up): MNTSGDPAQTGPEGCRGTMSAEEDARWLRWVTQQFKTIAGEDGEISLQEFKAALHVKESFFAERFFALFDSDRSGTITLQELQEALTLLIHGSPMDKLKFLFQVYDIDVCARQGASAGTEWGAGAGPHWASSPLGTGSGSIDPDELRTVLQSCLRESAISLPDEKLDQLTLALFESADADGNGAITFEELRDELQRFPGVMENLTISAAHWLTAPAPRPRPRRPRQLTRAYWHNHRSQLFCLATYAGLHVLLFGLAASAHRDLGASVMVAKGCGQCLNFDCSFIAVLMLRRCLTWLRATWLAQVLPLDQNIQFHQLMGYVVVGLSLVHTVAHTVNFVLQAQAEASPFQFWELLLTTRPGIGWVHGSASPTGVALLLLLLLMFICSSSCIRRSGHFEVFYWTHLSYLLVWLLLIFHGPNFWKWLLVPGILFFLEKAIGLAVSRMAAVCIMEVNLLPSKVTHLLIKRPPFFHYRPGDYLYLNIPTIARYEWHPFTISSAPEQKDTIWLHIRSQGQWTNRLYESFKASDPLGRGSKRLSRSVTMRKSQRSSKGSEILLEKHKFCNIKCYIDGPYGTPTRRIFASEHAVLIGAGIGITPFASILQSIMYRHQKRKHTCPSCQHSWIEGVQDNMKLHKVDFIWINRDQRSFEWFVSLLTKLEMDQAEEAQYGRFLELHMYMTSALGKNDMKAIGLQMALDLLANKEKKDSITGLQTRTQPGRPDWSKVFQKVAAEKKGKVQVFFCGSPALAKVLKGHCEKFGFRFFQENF
Torsin-1A (Homo sapiens), sequence (O14656 whole entry, looked up): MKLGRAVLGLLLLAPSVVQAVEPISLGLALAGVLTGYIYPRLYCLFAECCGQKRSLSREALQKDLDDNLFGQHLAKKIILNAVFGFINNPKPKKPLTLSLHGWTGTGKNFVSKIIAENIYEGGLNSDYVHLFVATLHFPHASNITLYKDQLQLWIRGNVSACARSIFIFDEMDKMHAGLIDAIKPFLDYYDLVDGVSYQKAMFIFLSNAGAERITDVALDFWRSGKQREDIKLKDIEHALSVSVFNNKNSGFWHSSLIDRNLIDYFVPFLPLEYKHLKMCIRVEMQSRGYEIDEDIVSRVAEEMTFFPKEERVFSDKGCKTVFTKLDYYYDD
NADPH oxidase 2 (Homo sapiens), sequence (P04839 whole entry, looked up): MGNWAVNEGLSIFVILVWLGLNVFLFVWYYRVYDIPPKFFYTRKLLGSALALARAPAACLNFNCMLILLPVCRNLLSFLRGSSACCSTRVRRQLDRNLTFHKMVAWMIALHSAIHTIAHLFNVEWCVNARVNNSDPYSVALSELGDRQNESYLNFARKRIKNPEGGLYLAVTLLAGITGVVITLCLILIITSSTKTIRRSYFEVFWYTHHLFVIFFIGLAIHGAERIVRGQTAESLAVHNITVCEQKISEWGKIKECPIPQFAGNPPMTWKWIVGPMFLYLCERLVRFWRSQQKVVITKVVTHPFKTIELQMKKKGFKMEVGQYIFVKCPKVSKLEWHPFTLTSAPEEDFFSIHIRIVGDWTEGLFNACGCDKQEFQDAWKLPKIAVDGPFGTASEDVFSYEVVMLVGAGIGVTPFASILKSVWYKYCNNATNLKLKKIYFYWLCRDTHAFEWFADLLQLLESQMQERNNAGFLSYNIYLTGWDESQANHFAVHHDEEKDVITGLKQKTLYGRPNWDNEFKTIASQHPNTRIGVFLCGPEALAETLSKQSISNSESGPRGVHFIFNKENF
NADPH oxidase 4 (Homo sapiens), sequence (Q9NPH5 whole entry, looked up): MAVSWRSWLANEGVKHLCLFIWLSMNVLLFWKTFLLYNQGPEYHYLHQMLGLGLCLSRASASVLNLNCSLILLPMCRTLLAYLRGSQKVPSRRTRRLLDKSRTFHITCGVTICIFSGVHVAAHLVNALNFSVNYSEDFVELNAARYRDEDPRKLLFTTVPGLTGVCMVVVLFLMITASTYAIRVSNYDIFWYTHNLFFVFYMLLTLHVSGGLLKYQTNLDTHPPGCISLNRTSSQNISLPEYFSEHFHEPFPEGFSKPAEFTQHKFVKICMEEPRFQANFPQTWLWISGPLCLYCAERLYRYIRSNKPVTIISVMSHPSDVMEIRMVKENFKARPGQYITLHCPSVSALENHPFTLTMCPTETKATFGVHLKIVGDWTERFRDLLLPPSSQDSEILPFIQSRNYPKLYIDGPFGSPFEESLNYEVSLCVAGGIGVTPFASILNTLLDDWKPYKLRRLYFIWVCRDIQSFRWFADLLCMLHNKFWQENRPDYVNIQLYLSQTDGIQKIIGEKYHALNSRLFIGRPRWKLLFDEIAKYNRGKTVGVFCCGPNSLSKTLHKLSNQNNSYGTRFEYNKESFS

Take `C=CCN1Cc2ccccc2[C@@H]2OC(c3ccc(OCCCO)cc3)=N[C@]2(CC=C)C1=O`: the composite z-score stood at 0.518 in [1]; 0.579 in assay [6]; 0.462 in assay [7]; 0.918 in the assay with Torsin-1A (Homo sapiens) [8]; 0.966 with Torsin-1A (Homo sapiens) [9]; 1.81 in assay [10]. Moreover, in [12], the composite z-score turned out to be 1.49. The z-score in assay [2] is -2.51 (inactive); in assay [3], 0.0166 (inactive); in [4], 0.236 (inactive); in assay [5], -0.377 (inactive); in assay [11], 0.408 (inactive); in assay [13], 22.5 (active). The z-score in [14] is 7.24 (inactive); in assay [15], 5.55 (inactive); in [16] it was 1.33 (inactive); in [17], -0.218; in [18], -1.98 (inactive); in assay [19], 0.452 (inactive). This molecule returned a z-score in [20] of 1.03.
For the molecule `COc1ccc([Si](C)(C)[C@@H]2[C@@H](CCO)O[C@]3(C(=O)N(Cc4ccccc4)c4ccc(N5C(=O)c6cccc7cccc5c67)cc43)[C@H]2C)cc1`, the composite z-score in [1] is -0.328; in assay [6], 0.305; in assay [7], -0.179; with Torsin-1A (Homo sapiens) [8] it was -1.07; with Torsin-1A (Homo sapiens) [9] it was -0.909; in [10], -0.204. Besides, the composite z-score in assay [12] is -0.0111. Further, the z-score in assay [2] is -4 (inactive); in assay [3], -0.441 (inactive); in [4] it was 2.39 (inactive); in assay [5], 0.302 (inactive); in assay [11], 0.487 (inactive); in [13], 2.72 (inactive). Also, the z-score was 2.2 (inactive) in assay [14]; 0.504 (inactive) in [15]; 1.16 (inactive) in assay [16]; -0.0126 in assay [17]; 0.326 (inactive) in assay [18]; 0.1 (inactive) in assay [19]. Besides, in [20], the z-score turned out to be 2.32.
As to `CCCCCCCCCC(O)C1C=CC2C(=O)N(c3ccccc3)C(=O)C2N1Nc1cc(OC)c(OC)c(OC)c1` (stereo not given), the composite z-score in assay [1] was -0.128; in assay [6] it was 0.581; in assay [7], -0.0334; with Torsin-1A (Homo sapiens) [8] it was -1.45; with Torsin-1A (Homo sapiens) [9], -0.241; in assay [10], -0.511. Moreover, the composite z-score in assay [12] was determined as 0.448. In addition, the z-score in assay [2] is -4.06 (inactive); in assay [3], 0.123 (inactive); in assay [4], 0.815 (inactive); in assay [5], -0.262 (inactive); in assay [11], -3.95 (inactive); in assay [13], 7.78 (inactive). In addition, the z-score in [14] was 1.84 (inactive); in assay [15], -0.372 (inactive); in assay [16], -0.449 (inactive); in [17], 1.05; in assay [18], -2.86 (inactive); in assay [19] it was -4.13 (inactive). In addition, in [20], the z-score is -2.67.
On to `CC(C)c1ccc(NN2C(C(O)c3ccc(C#N)cc3)C=CC3C(=O)N(c4ccccc4)C(=O)C32)cc1` (stereo not given), for which the composite z-score in assay [1] is 0.248; in [6] it was 1.96; in [7] it was 0.41; with Torsin-1A (Homo sapiens) [8], 0.0628; with Torsin-1A (Homo sapiens) [9] it was 0.579; in assay [10] it was -0.163. In addition, the composite z-score in [12] amounted to 0.418. In addition, the z-score is -0.687 (inactive) in assay [2]; -0.803 (inactive) in assay [3]; 0.812 (inactive) in assay [4]; 0.802 (inactive) in [5]; -1.6 (inactive) in assay [11]; 15.4 (active) in assay [13]. In addition, the z-score in [14] was 2.64 (inactive); in assay [15] it was 0.567 (inactive); in [16], 1.27 (inactive); in [17] it was -1.05; in [18] it was -1.46 (inactive); in assay [19], -3.24 (inactive). Further, in assay [20], the z-score was -2.38.
For the molecule `C=C[C@H]1C(C(=O)OCC)=CC[C@@H](c2ccccc2)N1S(=O)(=O)c1ccc(C)cc1`, the composite z-score in assay [1] was found to be 0.197; in assay [6] it was 0.767; in [7] it was 0.13; in the assay with Torsin-1A (Homo sapiens) [8], 0.683; with Torsin-1A (Homo sapiens) [9], 0.508; in assay [10] it was 0.056. Besides, the composite z-score in [12] was determined as 0.457. Also, the z-score in assay [2] is -4.68 (inactive); in [3] it was -0.376 (inactive); in assay [4], -0.0137 (inactive); in [5], 0.299 (inactive); in assay [11], -1.11 (inactive); in [13] it was 7.17 (inactive). The z-score is 1.56 (inactive) in [14]; 0.43 (inactive) in assay [15]; 0.509 (inactive) in [16]; -0.518 in assay [17]; 0.09 (inactive) in [18]; -0.613 (inactive) in assay [19]. For the same molecule, the z-score in assay [20] stood at 0.14.
